Test results published in PubChem BioAssay AID977627 (Broad Institute, 2014).
Inconclusive results are not listed. The source made the active and inactive calls. The rule behind the calls is not given here.

Assay: E. coli strain growth, wild-type against H38 humanized mutant – H38 mutant GFP vs wild-type RFP, cherry-pick, dose response (AID 977627)
Details: E. coli H38 humanized ribosome GFP strain, fluorescence, 24 h; activity: measured here: wild-type RFP strain growth, at 50 µM, stronger effect = lower value; series mostly up to 50 µM; activity change, negative = inhibition: at the top concentration

Row | Structure (SMILES) | activity | activity change, negative = inhibition
1 | CC1(Cc2ccccc2C#N)C(=O)Nc2cc(-c3ccccc3Cl)ccc21 (stereo not given) | -20% | –
2 | COC(=O)c1c(NC(=O)CCC(=O)O)sc(Cc2ccccc2)c1C | -41.2% | –
3 | CCOc1ccccc1NC(=O)c1ccc2ccccc2c1 | 5.09% | 5.48 (inactive)
4 | Cc1noc(C)c1NC(=O)Nc1ccc2c(c1)C(=O)N([C@H](C)CO)C[C@@H](C)[C@@H](CN(C)C(=O)Nc1ccc3c(c1)OCO3)OCCCC[C@@H](C)O2 | -3.93% | –
